PubChem BioAssay (EPA / NIEHS)
Results filed as inconclusive are left out. Active and inactive are the calls of the source. The calls were made as follows: active = hit-call score of the fitted dose curve at least 0.9, where 1 is the maximum; inconclusive = response in the unintended direction; inactive = score below 0.9.

read-out: alkyl and aryl transferase (GSTA2), GSTA2 (gene 2939); assay: CLD_GSTA2_6hr: CellzDirect (CLD) Gene Expression Assay for alkyl and aryl transferase (GSTA2) at 6 hours (AID 2283666)
Experimental: CLD_6hr is a cell-based, multiplexed-readout assay that uses hepatocyte, a human liver primary cell, with measurements taken at 6 hours after chemical dosing in a 96-well plate.CLD_GSTA2_6hr is one of 16 assay component(s) measured or calculated from the CLD_6hr assay. It is designed to make measurements of mRNA induction, a form of inducible reporter, as detected with chemiluminescence signals by Quantitative Nuclease Protection Assay (qNPA) technology.Data from the assay component CLD_GSTA2_6hr was analyzed at the endpoint, CLD_GSTA2_6hr, in the positive analysis fitting direction relative to DMSO as the negative control and baseline of activity. Using a type of inducible reporter, gain-of-signal activity can be used to understand changes in the reporter gene as they relate to the gene GSTA2. Furthermore, this assay endpoint can be referred to as a primary readout. To generalize the intended target to other relatable targets, this assay endpoint is annotated to the transferase intended target family, where subfamily is alkyl and aryl transferase.
Human hepatocyte cultures were treated daily for two consecutive days with fresh dosing solutions containing appropriate concentrations of the 320 ToxCast chemicals (chemical identities were blinded to CellzDirect and other ToxCast collaborators), vehicle control (0.2% DMSO), and positive control inducers as summarized in Table 1. Due to the large number of treatment groups and chemicals examined, the ToxCast chemicals were divided into two groups (spanning two independent cultures of hepatocytes from separate donor preparations (Hu778: ToxCast plates 1 and 2; Hu776: ToxCast plates 3 and 4). Each preparation of human hepatocyte cultures was treated with respective vehicle control, medium only control, set of six positive controls/reference chemicals for the five hepatic receptor pathways, and a subset of eight of the ToxCast chemicals (indoxacarb, pyrithiobac-sodium, norflurazon, cyhalofop-butyl, methomyl, thiram, acetochlor, and propiconazole). These replicate data, coupled with internal replicates designed within the blinded ToxCast chemical library, provided additional data to evaluate interindividual differences between hepatocyte preparations and their potential impact on chemical profiles.Cell morphology and integrity were evaluated using phase-contrast microscopy as an indicator of hepatocyte cell health (Tyson & Green, 1987). Cultures for each treatment group (i.e., media, vehicle [0.2% DMSO], positive control inducers [multiple concentrations], and the ToxCast chemicals [multiple concentrations]) were observed and cell morphology was assessed relative to vehicle control cultures at each harvest time point (0, 6, 24, or 48 h). […] Images were evaluated at the conclusion of the study to assess changes in cell integrity and account for the effects of chemical exposure on uncharacteristic changes in concentration-dependent gene expression profiles. The results from these determinations of apparent cytotoxicity were annotated (yes/no) alongside the corresponding qNPA data for reference.At the conclusion of each treatment period, hepatocyte cultures (96-well) were washed with 1 volume of HBSS, lysed by addition of 25 ul ArrayPlate lysis buffer (HTG, Tucson, AZ), and 70 ul/well of Denaturation Oil, denatured by incubation at 95C for 10 min, and frozen at approximately -70C until analysis by nuclease protection assay (qNPA) (Roberts et al., 2007). For qNPA analysis, cell lysates were thawed at 50C for approximately 30 min, qNPA probes were added, and samples were incubated at 95C for 10 min to begin the detection process by denaturing the target RNA, dissociating the duplexes and secondary structure hybridization. At the conclusion of the hybridization period, S1 nuclease reagent was added to each sample to digest all nonprotected nucleotides at 50C for 60-90 min. […]

| Structure (SMILES) | outcome |
| --- | --- |
| CC(C)(C)c1ccc(CSc2cnn(C(C)(C)C)c(=O)c2Cl)cc1 | inactive |
| O=C(O)c1nc(Cl)ccc1Cl | inactive |
| CCCCNC(=O)OCC#CI | inactive |
| Cc1cc(Cl)ccc1OCC(=O)O | inactive |
| C=CCC1=C(C)C(OC(=O)C2C(C=C(C)C)C2(C)C)CC1=O (stereo not drawn) | inactive |
| Cc1ccc(-c2c(Cl)nc(C#N)n2S(=O)(=O)N(C)C)cc1 | inactive |
| CC(C)Oc1cc(-n2nc(C(C)(C)C)oc2=O)c(Cl)cc1Cl | inactive |
| N#Cc1cc(Br)c(O)c(Br)c1 | inactive |
| CCOc1cc(Oc2ccc(C(F)(F)F)cc2Cl)ccc1[N+](=O)[O-] | inactive |
| CCOC(=O)CC(SP(=S)(OC)OC)C(=O)OCC (stereo not drawn) | inactive |
| C=CCC1=C(C)[C@@H](OC(=O)[C@@H]2[C@@H](C=C(C)C)C2(C)C)CC1=O | inactive |
| CCCCNC(=O)n1c(NC(=O)OC)nc2ccccc21 | inactive |
| CCON=C(CC)C1=C(O)CC(c2c(C)cc(C)cc2C)CC1=O (stereo not drawn) | inactive |
| O=C(Nc1ccccc1)Nc1ccnc(Cl)c1 | inactive |
| N#Cc1nn(-c2c(Cl)cc(C(F)(F)F)cc2Cl)c(N)c1S(=O)C(F)(F)F (stereo not drawn) | inactive |
| CCNc1nc(Cl)nc(NC(C)C)n1 | inactive |
| COP(N)(=O)SC (stereo not drawn) | inactive |

| Structure (SMILES) | outcome |
| --- | --- |
| CCc1nn(C)c(C(=O)NCc2ccc(C(C)(C)C)cc2)c1Cl | inactive |
| Cc1c(F)c(F)c(COC(=O)C2C(/C=C(\Cl)C(F)(F)F)C2(C)C)c(F)c1F (stereo not drawn) | inactive |
| CO/C=C(/C(=O)OC)c1ccccc1Oc1cc(Oc2ccccc2C#N)ncn1 | inactive |
| C#CCOS(=O)OC1CCCCC1Oc1ccc(C(C)(C)C)cc1 (stereo not drawn) | inactive |
| CNC(=O)ON=CC(C)(C)SC | inactive |
| COc1nc(C)nc(NC(=O)NS(=O)(=O)c2ccccc2CCC(F)(F)F)n1 | inactive |
| CCOP(=S)(OCC)SCn1c(=O)oc2cc(Cl)ccc21 | inactive |
| CC(Oc1ccc(Cl)cc1Cl)C(=O)O (stereo not drawn) | inactive |
| Oc1ccccc1-c1ccccc1 | inactive |
| COC(=O)C(C)Oc1ccc(Oc2ccc(Cl)cc2Cl)cc1 (stereo not drawn) | inactive |
| COc1nc(C)nc(NC(=O)NS(=O)(=O)c2ccccc2Cl)n1 | inactive |
| O=C(O)COc1nc(Cl)c(Cl)cc1Cl | inactive |
| COc1nc(NC(C)C)nc(NC(C)C)n1 | inactive |
| COC(=O)N(OC)c1ccccc1COc1ccn(-c2ccc(Cl)cc2)n1 | inactive |
| CN(C)C(=S)SSC(=S)N(C)C | inactive |
| COC(=O)C=C(C)OP(=O)(OC)OC | inactive |
